gsp antag – gsp mutant antagonism; hit rate 0.4% among 340,000; Potency, µM (series often up to 76.9 µM), inactives show at the top dose activity change, negative = inhibition, actives largely listed as inhibitors; gsp-mutant cells, cAMP HTRF, 30 min; calls by dose curve; cell line not stated here;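 note: intracellular cAMP measured with PDE inhibitor Ro 20-1724 present during compound exposure; potency is the fitted concentration of half-maximal effect; % is set by controls: 0 for no effect and ±100 for the full control effect; nearly all actives have a fitted effect of over 65% in size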
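Cells in G418 medium, seeded 16-24 h, 37C; buffer exchange to DPBS + 1 mM CaCl2, 0.5 mM MgCl2, 0.05% BSA; cpds in DMSO + […] (300 uM stock), 30 min 37C; HTRF cAMP detection.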
gsp agonist – gsp mutant agonism; Potency, µM (top dose mostly 76.9 µM), for the others: at the top dose activation (cAMP increase), hits mostly activators; gsp mutant cells, cAMP HTRF, 30 min; hit rate 0.13% among 340,000; active = well fitted activation curve with a large enough effect; inconclusive = small, poorly fitted or top-dose-only effect, or another doubt; inactive = no such curve, though single readings can be large or run the other way; cell line not stated here;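 note: phosphodiesterase inhibitor Ro 20-1724 added with compounds to block cAMP breakdown; potency is the fitted concentration of half-maximal effect; nearly all actives have a fitted effect of over 60% in size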
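Cells stably selected in G418 were plated at 2000/well, grown 16-24 hr, then given compounds in DMSO with the PDE inhibitor […] (300 uM solution added) for 30 min at 37C; cAMP was read by HTRF.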
Coupling enz – inhibits coupling enzyme system, counter-screen for aldolase hits. activity change, negative = inhibition, % at 58.2 µM, hits read low. coupling enzyme system counterscreen, AmpLite Red fluorescence. hit rate 0.67% among 290,000; in the data active = activity change below about -30%; note: % is set by controls: 0 for no effect and ±100 for the full control effect
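Counterscreen lacking aldolase: glyceraldehyde-3-phosphate coupling-enzyme reagent preincubated 10 min at RT with compound (at 57.5 uM final), then substrate/coupling system with AmpLite Red added; fluorescence read at 525/598 nm after 20 min RT.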
RXFP1 antag – antagonists of human relaxin receptor RXFP1. Q9HBX9. HEK293-RXFP1, relaxin-stimulated cAMP HTRF, 30 min; stronger effect = lower value. activity change, negative = inhibition, % at 57.5 µM. hit rate 0.59% among 350,000;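 active = activity change of -60% or lower, but not beyond a set lower limit; inconclusive = change between -60% and -40%, or beyond the set limit; inactive = change above -40%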; note: % is set by controls: 0 for no effect and ±100 for the full control effect
Target sequence (Q9HBX9 whole entry, looked up): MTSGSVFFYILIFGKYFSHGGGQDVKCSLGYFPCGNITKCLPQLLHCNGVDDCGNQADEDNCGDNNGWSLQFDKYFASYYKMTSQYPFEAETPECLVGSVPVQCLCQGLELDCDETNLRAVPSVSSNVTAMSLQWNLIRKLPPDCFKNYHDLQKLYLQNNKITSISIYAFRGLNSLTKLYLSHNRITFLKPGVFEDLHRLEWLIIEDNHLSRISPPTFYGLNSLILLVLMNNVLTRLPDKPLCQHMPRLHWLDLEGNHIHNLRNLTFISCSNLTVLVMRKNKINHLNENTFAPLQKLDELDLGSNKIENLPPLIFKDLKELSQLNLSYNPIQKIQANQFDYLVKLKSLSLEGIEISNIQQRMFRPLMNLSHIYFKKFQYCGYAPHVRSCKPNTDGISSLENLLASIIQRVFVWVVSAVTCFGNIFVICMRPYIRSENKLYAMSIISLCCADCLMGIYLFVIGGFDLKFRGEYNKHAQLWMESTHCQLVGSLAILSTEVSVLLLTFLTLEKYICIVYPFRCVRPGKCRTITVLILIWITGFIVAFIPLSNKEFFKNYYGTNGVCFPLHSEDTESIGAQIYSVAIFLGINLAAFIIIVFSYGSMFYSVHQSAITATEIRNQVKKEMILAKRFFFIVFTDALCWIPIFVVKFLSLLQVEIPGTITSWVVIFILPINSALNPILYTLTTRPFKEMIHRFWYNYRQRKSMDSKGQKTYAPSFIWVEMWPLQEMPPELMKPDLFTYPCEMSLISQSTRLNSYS
Giardia kill – kills Giardia lamblia. Giardia lamblia trophozoite viability. activity change, % at 7.66 µM, hits read low. hit rate 0.15% among 340,000; in the data active = activity change below about -80%; inconclusive = between about -30% and that limit;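 note: parasites exposed to compound for two days anaerobically before the ATP read; % is set by controls: 0 for no effect and ±100 for the full control effect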
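Anaerobic 48 hrs incubation at 37 deg C of 100 trophozoites/well with test compounds; ATPLite 1-Step luminescence, 15-30 min RT, reports cellular ATP as viability.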
RXFP1 ag – agonists of human relaxin receptor RXFP1. Q9HBX9. HEK293T-RXFP1 cAMP TR-FRET, 30 min; response scale: percent of porcine relaxin response, buffer zero. Potency, µM (top dose mostly 57.5 µM), for inactives: at the highest dose activation, hits mostly activators. hit rate 0.3% among 370,000. AID 2676; active = well fitted activation curve with a large enough effect; inconclusive = small, poorly fitted or top-dose-only effect; note: potency is the fitted concentration of half-maximal effect; % is set by controls: 0 for no effect and ±100 for the full control effect; nearly all actives have a fitted effect of over 60% in size
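Agonist response is measured as cAMP accumulation in an RXFP1-transfected HEK293T line under PDE4 inhibition. Values are scaled between buffer-only and 29 nM porcine relaxin, and EC50s come from standard Hill equation fits.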
Numbers without * were called inactive; [ ] = remark or other dose. This is a sample that favours compounds with a hit; in the whole collection about 1.6% have one here.

Screening Cc1cccc2cc(C#N)c(NCCNC(=O)COc3ccccc3)nc12 returned gsp antag -13.0%, gsp agonist -11.0%, Coupling enz -35.2*, RXFP1 antag 0.1, Giardia kill 34.2 and RXFP1 ag 0.3%.
`O=C(COc1ccc2ccc(=O)oc2c1)Nc1cccc(S(=O)(=O)N2CCCCC2)c1` gave gsp antag 28.2µM*, gsp agonist inconclusive, RXFP1 antag -8.0, Giardia kill -11.0 and RXFP1 ag 6.4%.
`C=CCN1c2ccccc2[C@]23C[C@@H](C(=O)OC)N(S(=O)(=O)c4ccc5c(c4)OCCN5C)C2=NC(C(=O)OC)=C(C(=O)OC)[C@H]13` gave Coupling enz 0.9.
For O=C(NCCCN1CCCCCC1)c1ccc2c(c1)NC(=O)C(N1CCOCC1)S2 (stereo not given) the results were gsp antag 4.6%, gsp agonist 3.2%, Coupling enz 1.8, RXFP1 antag 0.3, Giardia kill -19.7 and RXFP1 ag -1.8%.
Screening Cc1nc(-c2ccc(C)c(N3CCN(C(=O)Nc4cccc(Cl)c4C)CC3)c2)no1 returned RXFP1 ag 0.8%.
For O=C(Nc1ccc(N2CCCCC2)cc1)c1ccc([N+](=O)[O-])o1 the results were gsp antag 4.9%, gsp agonist -4.8%[15.4 µM], Coupling enz -1.8, RXFP1 antag -7.5, Giardia kill -85.1* and RXFP1 ag -4.2%.
`Cc1nnc2sc(SCC(=O)N3CCCCC3)nn2c1=O` gave gsp antag 9.5%, gsp agonist 28.2µM*, RXFP1 antag 1.4, Giardia kill 7.9 and RXFP1 ag 28.7%.
Screening O=c1[nH]sc2cc(Cl)ccc12 returned RXFP1 antag 19.4.
CC1=C(Nc2ccc(C(=O)O)cc2)C(=O)c2ccccc2C1=O was read as gsp antag inconclusive, gsp agonist 20.2%, Coupling enz -12.4, RXFP1 antag -0.1, Giardia kill 2.7 and RXFP1 ag -0.6%.
For O=C(N/N=C/c1ccc([N+](=O)[O-])s1)C(O)c1ccccc1 (stereo not given) the results were gsp antag 0.4%, gsp agonist inconclusive, Coupling enz -25.1, RXFP1 antag -2.4, Giardia kill inconclusive and RXFP1 ag -0.4%.
`COc1cc(C(=O)Nc2nc(-c3ccc(Cl)cc3)c(C)s2)ccc1OCC(=O)Nc1ccc(F)cc1` gave gsp antag 16.8%, gsp agonist inconclusive, Coupling enz 2.4, RXFP1 antag -9.2, Giardia kill 6.0 and RXFP1 ag 20µM*.
`Cc1ccc(C)c(N2CCN(C(=O)C3CCN(S(=O)(=O)c4cccc5nsnc45)CC3)CC2)c1` gave gsp antag 22.4µM*, gsp agonist 22.0%, Coupling enz -1.9, RXFP1 antag 7.4, Giardia kill 27.6 and RXFP1 ag 0.0%.
`Cc1ccc(S(=O)(=O)N2CCN(c3nc(-c4cccnc4)nc4ccccc34)CC2)cc1` gave Giardia kill -4.8.
Screening C[C@H](NC(=O)CNC(=O)[C@@H](NC(=O)[C@H](Cc1ccccc1)NC(=O)CNC(=O)CNC(=O)[C@@H](N)Cc1ccccc1)[C@@H](C)O)C(=O)N[C@@H](CCCN=C(N)N)C(=O)N[C@@H](CCCCN)C(=O)N[C@@H](CO)C(=O)N[C@@H](C)C(=O)N[C@@H](CCCN=C(N)N)C(=O)N[C@@H](CCCCN)C(N)=O returned Coupling enz -0.5.
Screening CCc1cc2c(nc1CC)CCN(CC/C(C)=N/O[C@@H](C)CN1CCCCc3nc(C)c(C)cc31)C2 returned Coupling enz 2.9.
Cc1cc(/C=C2\SC(=S)N(C)C2=O)c(C)n1-c1ccccc1O was read as gsp antag 35.5µM*, gsp agonist 25.7%, RXFP1 antag -33.8 and Giardia kill 1.8.
`Cc1cc(C)n(C(=O)CNC(=O)c2ccco2)n1` gave gsp antag -1.6%, gsp agonist 9.1%, Coupling enz 3.0, RXFP1 antag 8.0, Giardia kill -2.2 and RXFP1 ag 2.7%.
Cc1c(Br)c([N+](=O)[O-])nn1CC(=O)Nc1c(C)n(C)n(-c2ccccc2)c1=O was read as gsp antag -18.5%, gsp agonist -16.6%, Coupling enz -0.9, RXFP1 antag 0.2, Giardia kill 4.5 and RXFP1 ag -2.2%.
Screening CCCn1c2ccccc2c2cnn(CC(=O)N(CCCOC)Cc3ccco3)c(=O)c21 returned RXFP1 antag 1.0 and RXFP1 ag 3.5%.
`COc1ccco1` gave Coupling enz 1.6.
For COc1ccc(NC(=O)COc2cccnc2[N+](=O)[O-])cc1OC the results were gsp antag 2.7%, gsp agonist 5.0%[15.4 µM], Coupling enz -0.6, RXFP1 antag -1.3, Giardia kill -20.7 and RXFP1 ag -0.5%.
C=CCNC(=O)c1cc(-c2ccncc2)nc2c(C)cc(C)cc12 was read as gsp antag -19.8%, gsp agonist 24.5%, Coupling enz -0.4, RXFP1 antag 6.2, Giardia kill 28.5 and RXFP1 ag 1.9%.
Cc1nonc1NC(=O)CSc1nc(CCC2CCCC2)nc2ccccc12 was read as gsp antag -11.2%, gsp agonist 20µM*, Coupling enz 1.6, RXFP1 antag -10.8, Giardia kill -27.9 and RXFP1 ag inconclusive.
CC1CCCCN1C(=O)CSc1nnc(-c2cccs2)o1 (stereo not given) was read as gsp antag 4.6%, gsp agonist -8.4%[15.4 µM], Coupling enz 4.9, RXFP1 antag 1.5, Giardia kill 0.1 and RXFP1 ag 0.6%.
Screening COc1ccc(NC(=O)c2c(NCc3cccc(F)c3)sc3c2CCC3)c(OC)c1 returned RXFP1 antag -61.8* and RXFP1 ag 1.1%.
For O=[N+]([O-])c1cc(-c2ccc(C(=S)N3CCOCC3)o2)ccc1Cl the results were gsp antag -13.7%, gsp agonist -24.7%, Coupling enz -32.3*, RXFP1 antag -10.5, Giardia kill 5.3 and RXFP1 ag 3.8%.
N#CC1=C(N)SC(N)=C(C#N)C1c1cccc(Oc2ccccc2)c1 was read as gsp antag 28.2µM*, gsp agonist 24.9%, Coupling enz -16.3, RXFP1 antag -4.4, Giardia kill 0.4 and RXFP1 ag 2.8%.
O=C1CN(C(=O)CSc2ccc(-c3ccc(F)cc3)nn2)c2ccccc2N1 was read as gsp antag 16.4%, gsp agonist -32.0%[15.4 µM], Coupling enz -0.6, RXFP1 antag -21.5, Giardia kill 13.6 and RXFP1 ag 0.9%.

Screening data from PubChem.
